Experimental data taken from ChEMBL document CHEMBL4513216, “Probing the Open Global Health Chemical Diversity Library for Multistage-Active Starting Points for Next-Generation Antimalarials” (ACS Infect Dis, 2020).
The whole screen tested about 69,000 compounds, of which about 8,600 (12%) showed an effect of 50% or more. The sample holds strong results, similar compounds and a random draw of the others, so the mix is not that of the screen.

These compounds were tested on Plasmodium berghei (assay: Screen against P. berghei liver stage (PbLuc), transformed with Luciferase, at 10uM). Settings: tested at 10 uM.
Assay type: functional, HepG2

Row | Compound | INHIBITION
1 | O=C(Nc1ccc2c(c1)C(=O)NC2=O)c1ccc(Cl)s1 | -93.6%
2 | Fc1ccc(COCC2CCN(Cc3ccccn3)CC2)cc1 | -56.4%
3 | CN1CCN(CC2CC2)C(=O)c2cnc(N3CCOCC3)nc21 | 26.3%
4 | Fc1ccc(CN2CCCC3(COCCN(Cc4c[nH]nn4)C3)C2)cc1 (stereo not drawn) | 61.5%
5 | O=C(c1ccnc(N2CCOC(c3ccc(Cl)cc3)C2)c1)N1CCCC1 (stereo not drawn) | 73.5%
6 | CCCc1ncc(C(=O)N2CCOc3ncccc32)s1 | 63.8%
7 | CC(C)C(=O)N1CCC2(CCN2CC2CC2)C1 (stereo not drawn) | 8.85%
8 | CCN1CCN(C(=O)c2ccc3c(c2)CCCN3)[C@H]2CS(=O)(=O)C[C@H]21 | 33.2%
9 | CCOc1cc(CNCCCn2ccnc2)cc(Cl)c1OCC | 58.1%
10 | Cc1nc2ccccc2n1Cc1cc(C(=O)N(C)C2CCOCC2)no1 | 37.3%
11 | CCOc1ccc(N2CCCN=C2NC(=O)c2ccc(Cl)cc2)cc1 | 19.3%
12 | CCOc1c(F)cccc1C(=O)N(CC)C(C)c1ccncc1 (stereo not drawn) | 31.2%
13 | c1cnc(NCc2ncn3c2CN(Cc2cccnc2)CCC3)nc1 | 36.1%
14 | CC(C)n1cnc2c1C(C(=O)N1CCCC1)N(CC1CC1)CC2 (stereo not drawn) | 13.7%
15 | CN(C)[C@@H]1CCN(C(=O)c2ccco2)[C@H]1Cc1cnn(C)c1 | 33.4%
16 | COc1ccnc(N2C[C@@H](NS(=O)(=O)N(C)C)[C@H](C(C)C)C2)n1 | -15.6%
17 | COCCN(CCOC)Cc1nc2c(cnn2C)c(=O)[nH]1 | 27.8%
18 | Cc1cc(-c2nn(C)c(Cl)c2CN2CC[C@@](O)(C3CCC3)[C@H](C)C2)no1 | 33.9%
19 | CNc1ccnc(N2CC[C@@](O)(C3CCOCC3)[C@H](C)C2)n1 | 59.3%
20 | CC(C(=O)N1CCCCC1)n1nc(-c2cccs2)cc(N)c1=O (stereo not drawn) | 23%
21 | COc1ccc(CN2CCn3c(C(=O)N(C)C)cnc3C2)cc1 | 26.4%
22 | COc1c(C2CCCN2C(=O)c2cscn2)c(C)nn1C (stereo not drawn) | 38.8%

Row | Compound | INHIBITION
23 | Cc1c[nH]nc1C1CN(c2ncccn2)CCO1 (stereo not drawn) | 14.575%
24 | Cc1cc2c(=O)n3c(nc2s1)CCN(C(=O)c1ccnn1C)CC3 | -16.5%
25 | O=C(CNCCn1cccn1)NCC1(c2ccccc2)CC1 | 8.48%
26 | COc1ccc(CCC(=O)N2CCCCC2Cn2cccn2)cc1F (stereo not drawn) | -31.8%
27 | CC(=O)N[C@@H]1CN(Cc2oc3ccccc3c2C)C[C@H]1c1ccc(C)o1 | 37.7%
28 | Nc1cc(-c2c[nH]nc2C2CCCCN2C(=O)C2CCCC2)ccn1 (stereo not drawn) | 59.9%
29 | c1ccc(COc2cccc(CNC3CCc4ncnn4C3)c2)cc1 (stereo not drawn) | 33.6%
30 | CCc1noc(C2CC(=O)N(CCN(C)C)C2)n1 (stereo not drawn) | 35.1%
31 | CCN(CC)C(CNC(=O)c1cccnc1-n1cncn1)c1ccsc1 (stereo not drawn) | 21.1%
32 | O=C(Cn1c(=O)n(Cc2ccco2)c2ncccc21)Nc1ccccn1 | 45.5%
33 | CCc1nnc(C(C)N2CCC(NC(=O)C3CCCCC3)CC2)o1 (stereo not drawn) | 11.3%
34 | Cc1noc(C)c1CN1C[C@@H]2COC[C@@H](CC(=O)N3CCCO3)[C@@H]2C1 | -0.388%
35 | O=C1CN(C(=O)CCn2c(C(F)(F)F)cc3cccnc32)CCN1 | 25.6%
36 | COCc1nc(C(=O)N2CCCC(n3nc(C)cc3C)C2)cs1 (stereo not drawn) | 25.1%
37 | CNc1nc(CNC(=O)Nc2cccc(COCCOC(C)C)c2)cs1 | 52.4%
38 | CC(C)c1nn(C)cc1CNCc1cccc(N(C)C)c1 | 12.4%
39 | CCN(C(=O)C(C)C)C(c1cccnc1)c1ccc2c(c1)CCO2 (stereo not drawn) | 3.87%
40 | COc1ccc(OC)c(CN(C)c2ncc(S(N)(=O)=O)s2)c1 | -54.4%
41 | O=C1CNc2ncnc(Nc3cnn(Cc4ccccc4)c3)c2N1 | 34.6%
42 | Cc1nc(CO[C@H]2CN(C(=O)c3ccc[nH]3)[C@@H]3COC[C@H]23)cs1 | 13.1%
43 | O=C(Nc1cccc(C2SCCS2)c1)C1CCCN1c1nccs1 (stereo not drawn) | 50.7%
44 | Cc1nc(CO[C@H]2CN(Cc3cccs3)[C@@H]3COC[C@H]23)cs1 | 18.2%

Row | Compound | INHIBITION
45 | O=C(c1cnns1)N1CCN(Cc2ccc(F)cc2Cl)CC1 | -18.2%
46 | NC(=O)c1cc(C2CCCN(C(=O)CCc3ccccn3)C2)n[nH]1 (stereo not drawn) | -19.9%
47 | CC(C)N1CCN(C(=O)c2ccc(Cn3ccccc3=O)o2)CC1 | 14.115%
48 | C[C@@H]1CN(CCCOc2ccc(F)cc2)CC[C@@]1(O)C1CCOCC1 | 7.24%
49 | N#Cc1ccc(OC[C@]23COC[C@H]2CN(c2ncccn2)C3)nc1 | -7.29%
50 | Cc1nnc(C2Cc3ccccc3CN2Cc2nc(C(C)C)no2)o1 (stereo not drawn) | -10.1%
51 | O=C(NC1CC1)c1cccc(S(=O)(=O)NCCc2nc(C3CC3)no2)c1 | -86.5%
52 | Cc1csc(C2(NCc3nc(-c4ccco4)oc3C)CCCC2)n1 | 64.5%
53 | O=C(c1ccncc1)N1CCCn2nnc(Cn3cccn3)c2C1 | 33%
54 | Cc1nnsc1C(=O)N1CCN(C(=O)C2CCC2)[C@@H]2CS(=O)(=O)C[C@@H]21 | 47.2%
55 | Cc1cc(C)cc(NC(=O)N(CCC#N)CCCN(C)C)c1 | 52.6%
56 | Fc1cccc(-c2nnn3c2COC(CNCc2nccs2)C3)c1 (stereo not drawn) | 50.3%
57 | Cc1nn(C)c(Cl)c1C1CCCN1Cc1cn2ccsc2n1 (stereo not drawn) | 24.8%
58 | c1cnc2c(c1)cc([C@@H]1CCCO1)n2CCN1CCOCC1 | 0.301%
59 | COc1c(C)cnc(CN2CCC(N(C)C(=O)C3CC3)CC2)c1C | -2.19%
60 | Cn1ncc2c1CCCC2NCc1cccnc1 (stereo not drawn) | 3.3%
61 | CCN1CCOC(CNCc2ccc(C)s2)C1 (stereo not drawn) | 73.6%
62 | CCN1CC(COC(=O)c2cccc(Br)c2)CC1=O (stereo not drawn) | 16.8%
63 | CN(Cc1nc(Cc2cccc(C(F)(F)F)c2)no1)C(C1CC1)C1CC1 | 27.6%
64 | N[C@@H]1CC[C@@H](Nc2nccc(CCC(F)(F)F)n2)C1 | 7.4%
65 | CN(C)S(=O)(=O)NCC1OCCc2cn(CC3CCOCC3)nc21 (stereo not drawn) | 20.1%
66 | NC(=O)N1CCCCCC1C1CCN(c2nccc(C(F)(F)F)n2)CC1 (stereo not drawn) | 61.8%

Row | Compound | INHIBITION
67 | COCCN1C[C@@H]2CCCO[C@@H]2[C@H](NC(=O)c2cnccn2)C1 | -17%
68 | Cc1nc(CN2C[C@@H](NC(=O)C3CCC3)[C@H]3COC[C@H]32)cs1 | -10.5%
69 | Cc1cc(C)n(CC(=O)N2CCC(Nc3cccnn3)CC2)n1 | -7.95%
70 | CN(C)S(=O)(=O)c1ccc(CSCC(=O)NC(C)(C)C)o1 | 17.9%
71 | COCc1cccc(CNc2cnn(C(C)(C)C)c(=O)c2Cl)c1 | 70.6%
72 | COCc1nc(CN2CCOC(CN(C)c3cccnn3)C2)cs1 (stereo not drawn) | -8.11%
73 | Fc1ccc(CCN2CCC(c3nnc(-c4cccnc4)o3)CC2)cc1 | 35.3%
74 | Cc1nc(CN2C(=O)C[C@@H]3[C@@H]2CCN3CC2CCOCC2)cs1 | -5.08%
75 | Cc1cn(-c2ccccc2)nc1NS(=O)(=O)c1cccc(C(=O)O)c1 | 40.9%
76 | Cc1ccnc(C2CCCN2C(=O)c2cnccn2)n1 (stereo not drawn) | 3.91%
77 | CC(C)n1ccnc1CN1CCCN(C(=O)CC2CCCO2)CC1 (stereo not drawn) | -32%
78 | CN1CCCCc2c1nc1c(c2N)CCC1 | 8.46%
79 | CNC(=O)[C@H]1C[C@H]2CN(Cc3ccc(C)cc3)C[C@@H]1O2 | 9.65%
80 | CCOCCC(=O)N1C[C@@H]2CC[C@H]1CN(c1ncccn1)C2 | 43.2%
81 | Cc1cnccc1CN(C)C(=O)C(C)(C)NC(=O)c1cccs1 | 37.9%
82 | CCCC(=O)NCCCn1ncc2c(C)cccc21 | 2.69%
83 | Cc1cc(=O)c2ccccc2n1CC1CCNC1 (stereo not drawn) | 12.8%
84 | CCc1ccc(C(=O)O)cc1S(=O)(=O)N(C)c1cccc(C)c1 | 59.1%
85 | CCc1nc(C2CCCN2Cc2ncc(C)c(OC)c2C)no1 (stereo not drawn) | 11.4%
86 | Cc1cnc(C(=O)N2C[C@@H]3CN(CC4CCCC4)CCO[C@@H]3C2)cn1 | 13.6%
87 | CN1CCC(N(C)CCC(=O)N2CCN(Cc3cccc(F)c3)CC2)C1 (stereo not drawn) | -0.991%
88 | CN1CCOC(CNCc2ccc(OCc3ccccn3)cc2)C1 (stereo not drawn) | -38.7%

Row | Compound | INHIBITION
89 | c1coc(CN2CCc3onc(Cn4cccc4)c3C2)c1 | 20.1%
90 | Cc1ccc(-c2nc(CNC3CCc4ncnn4C3)cs2)cc1 (stereo not drawn) | 47.55%
91 | CCc1ccc(CN2CCC3(CC2)NC(=O)CC3c2ccncc2)o1 (stereo not drawn) | 21.6%
92 | CCCS(=O)(=O)N1CCc2nc(N3CCOCC3)nc(N(C)C)c2C1 | 43.8%
93 | NCC1CCC(C(NC(=O)CC2CCCCC2)c2ccccn2)CC1 (stereo not drawn) | 38.2%
94 | CCOc1ccnc(N2CCN(C(=O)CCc3ccncc3)CC2)n1 | -17%
95 | CCCc1nc(C)c(C(=O)Nc2cccc(C)n2)s1 | 1.45%
96 | Cc1cccnc1C(=O)N1CCC(Cc2cnc3[nH]ccc3c2)CC1 | 44.8%
97 | O=C(Cc1n[nH]c2ccccc12)N1CCCC1Cn1cccn1 (stereo not drawn) | 24%
98 | CC(NC(=O)C1CCCC1)c1nncn1C(C)C (stereo not drawn) | 52.2%
99 | COc1ccc(NC(C)c2nnnn2-c2ccccc2)cn1 (stereo not drawn) | 18.3%
100 | COC(=O)CNC(=O)CCc1cc(Cl)cs1 | 36.3%
101 | CCCS(=O)(=O)N1C[C@H]2CC[C@@H](C1)N(Cc1cscn1)C2=O | 53.3%
102 | Cc1ccc(S(=O)(=O)N2CCCCC(N3CCN(C)CC3)C2)cc1F (stereo not drawn) | 71.3%
103 | CN(CC(=O)N(C)C1CCCCC1)C1CCc2ccccc21 (stereo not drawn) | 37.2%
104 | CN(C)CCN1C(=O)CCC12CCN(C(=O)CC1CC1)CC2 | -12.2%
105 | CC(=O)NC(C)C1=CCCN(Cc2ccc(C(=O)O)cc2)C1 (stereo not drawn) | 37.2%
106 | CN1CC2(CCN(S(=O)(=O)C3CC3)CC2)c2ccccc21 | 58.5%
107 | COCCN(C)C(=O)c1ccccc1-n1cc(CN(C)C)cn1 | -29.8%
108 | Cc1cnn(C2CCCN(C(=O)c3ccc(N(C)C)nn3)C2)c1 (stereo not drawn) | 11.6%
